Experiments:
[1] = tested on: P. falciparum NF54-pfs16-GFP early (I-III) stage gametocytes; assay: relative % inhibition of viable gametocyte number; higher = more gametocytocidal; conditions: stage: early (I-III) gametocyte, incubation 72 h
Method in brief: (§1)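 Early-stage (I/IIa, day 2) or late-stage (day 8) NF54 pfs16-GFP gametocytes were isolated by magnet and plated in 384-well poly-D-lysine imaging plates at 10% parasitaemia and 0.1% haematocrit, with compound in duplicate at 5 or 0.5 µM. After 72 h at 37°C under 5% CO2 and 5% O2, MitoTracker Red was added overnight. Confocal imaging scored elongated GFP objects whose MitoTracker signal passed a cut-off as viable gametocytes. Relative inhibition was normalised against vehicle and positive-control wells on the same plate.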

[2] = tested on: P. falciparum NF54-pfs16-GFP late (IV-V) stage gametocytes; assay: as above; conditions: stage: late (IV-V) gametocyte, incubation 72 h
Method in brief: as §1

| SMILES | relative % inhibition ([1]; 0.5 µM) [%] | relative % inhibition ([1]; 5 µM) [%] | relative % inhibition ([2]; 0.5 µM) [%] | relative % inhibition ([2]; 5 µM) [%] |
| --- | --- | --- | --- | --- |
| O=c1nc(C=Cc2ccc(Cl)cc2)oc2ccccc12 | 10.5 | -14.5 | 7.96 | 19.3 |
| Oc1c(CN2CCN(c3ccccc3F)CC2)cc(Br)c2cccnc12 | 15.7 | 89.8 | 22.3 | 79.5 |
| CCCCCCc1cc2cc(-c3nc4ccccc4[nH]3)c(=Nc3ccccc3C)oc2cc1O | 60.1 | 100 | 35 | 52.7 |
| COc1ccc(Nc2nc(NN=Cc3ccc(O)cc3)nc(Nc3ccc([N+](=O)[O-])cc3)n2)cc1 | -0.568 | 101 | -4.05 | 31.8 |
| Cc1ccc(-c2cc3nc4c(c(O)n3n2)CCCC4)cc1 | 5.35 | -1.24 | 4.75 | 9.04 |
| N=c1c2ccccc2nnn1-c1cccc(C(F)(F)F)c1 | 1.39 | 17.4 | 14.7 | 46.2 |
| COc1ccc(C(=O)NC(c2ccccc2Cl)c2cc(Cl)c3cccnc3c2O)cc1 (stereo unspecified) | 5.42 | 49.4 | 18.6 | 38.6 |
| CC1(c2ccccc2)Nc2ccccc2-c2nc3ccccc3n21 (stereo unspecified) | 1.27 | 32.3 | 46.2 | 46.6 |
| Cc1cc(NCCN2CCCCC2)c2ccc3ccccc3c2n1 | 10.2 | 97.3 | 4.67 | 36.7 |
| Cc1ccc(CN2CCC(C(=O)Nc3ccc(-c4cc5ccccc5[nH]4)cc3)CC2)o1 | 9.97 | 90.5 | 3.47 | -13.5 |
| c1ccc(C2=Nc3ccccc3N=C(c3ccccc3)c3ccccc32)cc1 | 35.8 | 101 | 15.2 | 47.2 |
| CC1CCN(Cc2c(O)ccc3cc(-c4nc5ccccc5s4)c(=O)oc23)CC1 | 2.97 | 94.7 | 18.2 | 18.4 |
| CN1c2ccccc2N(C)C1c1ccc2c(c1)OCO2 | 0.225 | -13.6 | 28.6 | -1.98 |
| CCCCN(CCCC)S(=O)(=O)c1ccc(NC(=O)c2ccco2)cc1 | 16.5 | 7.65 | 7.52 | 1 |
| COc1ccc(Br)cc1C1Nc2ccc3ccccc3c2C2=C1C(=O)CC(c1ccccc1)C2 (stereo unspecified) | 27.7 | 70.3 | 2.99 | 16.2 |
| CC(C)(C)C(=O)Nc1ccc(C(=O)Nc2cccc(-c3nc4ccccc4[nH]3)c2)cc1 | 7.02 | 15.3 | 3.45 | 17.3 |
| COc1ccccc1N1C(=N)SC(=Cc2ccc(OCc3ccccc3F)cc2)C1=O | 2.18 | 25.8 | 32.6 | 69.4 |

| SMILES | relative % inhibition ([1]; 0.5 µM) [%] | relative % inhibition ([1]; 5 µM) [%] | relative % inhibition ([2]; 0.5 µM) [%] | relative % inhibition ([2]; 5 µM) [%] |
| --- | --- | --- | --- | --- |
| O=C(CCl)NCCOc1ccc(Cl)cc1Cl | 24 | 9.39 | 8.06 | 5.3 |
| COC(=O)c1ccc(Cl)c2c1C1C=CCC1C(c1cccc3ccccc13)N2 (stereo unspecified) | -9.28 | 8.02 | -9.69 | 35.3 |
| COc1ccccc1CNC(=O)CCn1c(=O)[nH]c2ccccc2c1=O | 27.4 | 28.5 | -5.22 | 2.14 |
| COc1cc(C(=O)ON=C(N)Cc2cccc3ccccc23)cc(OC)c1OC | -8.44 | 74.1 | 2 | 82.3 |
| Cc1ccc(-c2cc3c(nn2)-c2ccccc2C3=O)cc1 | 2.74 | 95 | 102 | 70.6 |
| CCN1CCN(c2cc(C)c3cc(NC(=O)c4ccc(OC)c(OC)c4)ccc3n2)CC1 | 11.4 | 14.1 | -6.56 | 3.96 |
| Cc1cc(C)cc(Nc2cc(C)nc3nc(C(F)(F)F)nn23)c1 | -6.02 | 10 | -4.65 | -1.16 |
| CC1CC(C)CN(C(=O)c2ccc(Cl)cc2Cl)C1 (stereo unspecified) | -0.883 | -4.96 | 1.4 | 3.37 |
| COc1ccc2c(=O)cc(C(Cl)(Cl)Cl)oc2c1 | 68.6 | 85.1 | 8.37 | 15.5 |
| CN(C)c1ccc(N=Cc2ccc(N3CCOCC3)cc2)cc1 | 2.5 | 48.6 | 22.1 | 62 |
| CCCCc1c(C)nc2c(OC)cccc2c1O | 12.7 | -0.633 | 35.7 | 63.9 |
| COc1ccc(CNC(=O)c2cc3c(=O)n4ccccc4nc3n(CCc3ccccc3)c2=N)cc1 | 2.74 | 56.6 | -16.6 | -9.45 |
| Cc1ccc(-c2nc3ccccc3o2)cc1NCc1cc(Cc2ccccc2)ccc1O | 9.8 | 95.1 | 13.4 | 48.6 |
| CCN(CC)CCn1c(=N)n(CC(O)c2ccc(Cl)c(Cl)c2)c2ccccc21 (stereo unspecified) | 32.2 | 61.8 | 19.3 | 89.4 |
| O=C(Nc1ccc(Cl)c(Cl)c1)Nc1ccc(Cl)c(Cl)c1 | 4.74 | 96 | 17.5 | 48.8 |
| CCOc1cc2c(cc1OCC)C(c1cc(C)c(O)c(C)c1)NCC2 (stereo unspecified) | 18.2 | 102 | 24.3 | 34.7 |
| CCOc1ccc(-n2cc(-c3ccccc3)c3c(SCc4cc(C)ccc4C)ncnc32)cc1 | -4.24 | -7.96 | 11.3 | 19.7 |

— the supplement of paper PMC3842684
